# What was measured:
# Assay in all cases: PBM binding z-score (relative to random genomic background probes); higher = stronger binding; sequences stand for … in GC…GCGATTGACAGCGTAGAATGAAGG
# [1] = system: RARb homodimer (NR concentration 270 nM)
# Summary of the method: (§1)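 Scanned fluorescence from custom Agilent 4×180K protein-binding microarrays was regression-normalized. Binding z-scores use random background probes as reference. Ligand-free nuclear receptor dimers were incubated on the arrays for 1 h and detected with antibodies against each partner (one per run).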
# [2] = system: RARg:RXRa (NR concentration 270 nM, RXRa partner concentration 90 nM)
# Summary of the method: as §1
# [3] = system: RARg homodimer (NR concentration 270 nM)
# Summary of the method: as §1
# [4] = system: RXRa DBDmut IVT, anti-RXR (DBD mutation: RXRa K156A/R161A, NR concentration 90 nM)
# Summary of the method: as §1
# [5] = system: RXRa homodimer (NR concentration 180 nM)
# Summary of the method: as §1
# [6] = system: THRa:RXRa (NR concentration 90 nM, RXRa partner concentration 90 nM)
# Summary of the method: as §1
# [7] = system: THRa homodimer (NR concentration 90 nM)
# Summary of the method: as §1
# [8] = system: VDR homodimer (NR concentration 270 nM)
# Summary of the method: as §1
Sequence,PBM binding z-score [1],PBM binding z-score [2],PBM binding z-score [3],PBM binding z-score [4],PBM binding z-score [5],PBM binding z-score [6],PBM binding z-score [7],PBM binding z-score [8]
ACTCGGAGGAGAAAGGTCAGAGCTACGCCAGTGA,4.21,4.22,4.04,0.158,4,2.36,-0.0607,0.437
GCTAGTTGGTCAGTAAAAGGTCACTCACCGGTCG,5.26,5.05,4.43,0.781,4.21,3.31,1.47,1.36
CGTCAAAGTTCAAGGTAACGTTACAGAAAGCAGC,4,5.44,6.2,4.52,4.96,2.94,1.13,3.32
TGTCAAAGTTCAAAGGTAACGTACGTATCCACAC,3.77,6.34,5.94,4.49,6.98,2.98,0.0494,4.29
AGAAAGAGGGCAATGAGTTGATAGCACGGGTGGC,1.65,1.64,2.08,1.7,1.07,0.681,-0.101,3.05
GCTCGGAGGTCAAGGTCAGAGCTTTGTCCGTAGA,5.13,7.02,7.59,3.19,7.07,4.24,2.72,3.21
AGAATGAGGTTAAGAACAGGGAAACAGAATACAT,1.14,1.96,1.4,0.678,2.42,2.25,0.727,0.533
TCGAGTAGGGTACCAATGGGGCATTCAGCTTTCT,0.23,-0.106,-0.439,-0.161,0.0647,-0.59,-0.915,-0.697
AGAAGGAGGTTATACGTAGATCAGGGAAGAAAGT,1.26,1.3,1.11,0.234,1.59,1.28,0.665,0.752
TCTAGCAGGCCAGAGGGTCACCCAAGAGGTACGG,2.74,3.04,2.17,-0.135,2.96,1.97,0.143,0.203
AAAACGAGGGCACGCTGAGTTGATAGCAGAGTAG,1.08,2.13,2.34,2.08,1.62,1.94,0.0518,2.26
GGAACGAGGGCAAGTTGTTAGCAGAGTTTGATGG,1.42,1.49,1.82,2.39,0.957,1.46,0.187,1.65
GCGACTGGGCCATCAGCAGGTTACCATAACTTAA,0.461,-0.0254,0.0324,-0.654,-0.151,0.132,-0.441,-0.661
CAAACTAGGTCACGGAAGGTCAAAGTCGAATGAC,5.47,7.13,7.4,2.45,7.3,5.24,2.79,3.53
TCGAGTAGGTTACCAATGGGGCAATCAGCTTTCT,0.687,1.67,0.463,0.325,0.707,0.302,-0.774,-0.712
TCTCGGAGCACACGAAGGTCAGAGCTTTCCAGAG,2.66,2.84,1.83,-0.242,1.7,1.35,-0.853,-0.73
CCTGCTAAGTCAATGGTCAGCTAAAGCAGCTCGC,0.12,-0.277,-0.302,0.497,-0.263,-0.402,-0.724,-0.804
CCTGGTAGGTCATGGTCAGCTAATCTACAGTATG,3.07,4.23,4.8,0.728,3.62,2.22,0.615,0.706
GCGACTGGGGCAGCAGCAGGTTACCATAACTTAA,0.746,0.167,0.234,-0.331,-0.00155,0.651,-0.162,-0.595
TCTTGTAGATCAACAGGGGGTTAAGAAAGATCGA,1.32,1.91,0.92,1.89,1.93,1.86,0.559,0.493
GCGACTGGCGCAAAGCAGGTTACCATAAGGTTGG,-0.0806,-0.27,-0.774,-0.791,-0.0574,0.636,-0.543,-0.861
TTACCAAGGTGAGCTGGGGTCGTTGATCCAACTC,1.42,1.31,0.493,-0.222,2.1,4.38,1.23,1.84
ATTTCTAGGTAACAAGTTCAGTGAAAGAGAGGAC,2.14,1.75,1.66,1.44,1.12,1.83,1.35,3.04
AGAATGAGGTTAAGATGAGGGAAACAGAATACAT,1.16,2.21,1.62,1.17,2.38,2.61,0.911,0.657
TCTTGTAGATCAAATGTTAAGAAAGCCGAAGCCT,-0.797,-0.173,-0.241,1.15,0.176,-0.551,-0.39,-0.522
CCAGACAGGTGAAAGGTAGCTCAGTCTGGTACGC,0.293,0.352,0.242,-0.0776,1.07,0.0213,-0.421,0.118
CGTCAAAGTTCCACTAAGGTAACGTAAAGCACGC,0.376,0.418,0.398,0.475,0.357,4.02,1.69,0.238
CAAACTACGTCAAAGGTCAAAGTCGAGCCAACCA,4.68,6.1,5.88,1.66,7.92,3.5,0.927,2.36
CCGACTGGGGCAGAAAGGTTAACATACCATCCGG,2.42,1.95,1.84,-0.366,2,1.09,-0.284,-0.0953

# From the supplement of paper PMC6555819
